Drawing on PubChem BioAssay (NCI), this text covers growth for 16 compounds.

Common to all, as to assay: NCI-60 one-dose screen, 48 h (100 = growth as untreated, 0 = no growth, -100 = all killed)
Common to all, as to conditions: 10 µM unless noted

For experiment [1], the system named is SK-MEL-2 melanoma.
Experiment [2] has as its system EKVX NSCLC.
For experiment [3], the system named is SN12C renal.
Experiment [4] has as its system UO-31 renal.
Experiment [5] concerns TK-10 renal.
Experiment [6] concerns ACHN renal.
In experiment [7] the test system is CAKI-1 renal.
Experiment [8] deals with A498 renal.
The subject of experiment [9] is CCRF-CEM leukemia.
Experiment [10] has as its system MOLT-4 leukemia.

“And” between values parts separate entries of the source, which are not always exact repeats. Equal entries are not always repeated. The panel holds about 83,000 compounds, 20% with a hit somewhere; the sample as a whole holds those more often.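 Note: values are percent growth. 100 is the growth of untreated cells, values between 100 and 0 indicate rising inhibition; between -100 and 0 indicates cell death.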 Values without a mark were called inactive. The source made the active and inactive calls. The calls were made as follows: active = growth percent below 10; inactive = the rest.

With `O=C(NNC(=S)NCCc1ccccc1)c1ccc(OCc2nc3ccc(Cl)cc3[nH]2)cc1`, the growth in [1] was 71.6%; in experiment [2], 66.1%; in [3], 73.1%; in [4] it was 54.1%; in [5], 83.8%; in [6] it was 81.1%. In addition, the growth in experiment [7] is 79.9%; in experiment [8] it was 166%; in [9] it was 58.9%; in experiment [10] it was 39.7%.

As to `Cn1cc(-c2cc3nc(-c4cn(C)c5ncccc45)cc(N)n3n2)c2cc(F)ccc21`, the growth is 83.9% in experiment [1]; 69.8% in experiment [2]; 51.2% in [3]; 52.6% in experiment [4]; 74.6% in [5]; 17.6% in experiment [6]. In addition, the growth in [7] was 12.8%; in [8], 138%; in [9], 38.6%; in [10], 55.5%.

`COc1cccc(-c2ccc(/C=N/NC(=O)c3[nH]c4ccc(Br)cc4c3-c3ccccc3)s2)c1`: the growth in experiment [1] was -3.93% (active); in [2], 17.9%; in [3] it was 0.265% (active); in experiment [4] it was 19.9%; in experiment [5], 8.47% (active); in [6] it was 7.04% (active). Also, the growth in experiment [7] is 9.77% (active); in experiment [8], 63.2%; in experiment [9], 16%; in [10], 6.82% (active).

Consider `Cc1oc(-c2ccccc2)nc1CN[C@@H]1C[C@@H]2C[C@H]([C@H]1C)C2(C)C`, for which the growth in [1] was 85.7%; in [2], 42.4%; in [3] it was 10.1%; in experiment [4] it was 23.9%; in experiment [5], 80.8%; in experiment [6], 25.8%. Besides, the growth is 44.5% in experiment [7], 31.6% in [8], 23.7% in [9] and 0.127% (active) in experiment [10].

On to `N#Cc1c(-c2ccc(F)cc2)nc(SCc2ccccc2)nc1N1CCNCC1`, for which the growth in experiment [1] was -82.9% (active); in [2], -98.3% (active); in experiment [3], -93.5% (active); in experiment [4], -82.7% (active); in [5] it was -88.3% (active); in experiment [6] it was -99% (active). For the same compound, the growth is -95.3% (active) in experiment [7], -13.8% (active) in experiment [8], -3.47% (active) in [9] and -0.64% (active) in experiment [10].

In the case of `COc1c2c(cc3c1C(CCc1ccccc1)N(C)CC3)OCO2` (stereo not given), the growth in [1] was -18.1% (active); in experiment [2], 16.1%; in [3], 8.61% (active); in experiment [4], 14.3%; in experiment [5], 33.5%; in experiment [6], 14.9%. For the same compound, the growth was 14.5% in experiment [7], -15.4% (active) in [8], 14.2% in experiment [9] and 8.71% (active) in experiment [10].

Regarding `COc1cc(-c2ccc3ncnc(N4CCc5ccc(Cl)cc54)c3c2)cnc1Cl`, the growth in [1] is 54.2%; in experiment [2], 2.35% (active); in experiment [3], 26.9%; in [4], 5.14% (active); in experiment [5], 29.5%; in experiment [6] it was 14.1%. For the same compound, the growth was 12.9% in [7], -4.48% (active) in experiment [8], 12.2% in experiment [9] and 6.74% (active) in experiment [10].

`O=C(NNC(=S)NC(=O)c1ccccc1)c1ccc(OCc2nc3ccc(Cl)cc3[nH]2)cc1`: the growth in [1] is -47.3% (active); in experiment [2], -53% (active); in [3], -80.2% (active); in experiment [4], -76.1% (active); in [5] it was 11.2%; in experiment [6], -43% (active). Moreover, the growth in experiment [7] was -1.67% (active); in [8] it was -55% (active); in experiment [9], 2.87% (active); in [10] it was 2.46% (active).

For `O=C(CSc1nc2sc3c(c2c(=O)n1-c1ccc(Cl)cc1)CCCC3)NNC(=O)c1ccc(Br)cc1`, the growth in [1] was 99.1%; in experiment [2], 60.9%; in experiment [3], 46%; in experiment [4] it was 62.3%; in experiment [5], 139%; in [6], 91.2%. Further, the growth in [7] is 71.4%; in experiment [8], 127%; in experiment [9] it was 61.2%; in experiment [10], 73.2%.

Regarding `C=CCSc1nnc(-c2ccc(-c3nc4ccc(Cl)cc4[nH]3)cc2)o1`, the growth was 38.7% in [1]; 60.8% in experiment [2]; 63.1% in experiment [3]; 78.4% in experiment [4]; 90.3% in [5]; 78.8% in experiment [6]. The growth is 49.2% in experiment [7], 106% in experiment [8], 37.1% in experiment [9] and 48.9% in experiment [10].

Turning to `COc1cc(C=O)ccc1OC(=O)c1cc(-c2ccc(C)cc2)n(-c2ccc(S(C)(=O)=O)cc2)n1`, the growth in experiment [1] is 108%; in experiment [2], 98.8%; in experiment [3], 99.2%; in experiment [4], 85.6%; in experiment [5], 126%; in experiment [6], 104%. Besides, the growth was 93.5% in [7], 143% in [8], 96.9% in experiment [9] and 91.4% in [10].

Regarding `CC(=O)Nc1cccc(-n2c(COc3ccc(Br)cc3)nc3ccccc32)c1`, the growth in experiment [1] is 95.4% and 112%; in experiment [2] it was 98.1% and 103%; in [3] it was 104% and 110%; in [4], 69.3% and 86.1%; in experiment [5], 119% and 110%; in [6] it was 79.6% and 107%. Besides, the growth in experiment [7] was 72.4% and 101%; in experiment [8] it was 105% and 124%; in experiment [9] it was 95.9% and 98.5%; in experiment [10], 84.6% and 101%.

For `COc1cc(CNC(=O)C[C@H](C)CCC=C(C)C)ccc1OCc1cn(-c2ccccc2Cl)nn1`, the growth in experiment [1] was 53.3%; in experiment [2] it was 54%; in experiment [3] it was 69.6%; in experiment [4] it was 30.3%; in experiment [5] it was 93.1%; in experiment [6] it was 67.6%. For the same compound, the growth in experiment [7] is 46.3%; in [8], 107%; in experiment [9] it was 40.1%; in [10], 16.3%.

Consider `COc1ccc(NC(=O)Cn2c(/C=C/c3cccc(Br)c3)nc3ccccc3c2=O)cc1`, for which the growth was 80.3% in experiment [1]; 81.8% in [2]; 5.79% (active) in experiment [3]; -60.6% (active) in experiment [4]; -39.4% (active) in [5]; -51.1% (active) in experiment [6]. For the same compound, the growth is 55.7% in experiment [7], -51.1% (active) in experiment [8], 86.8% in [9] and 86.5% in [10].

Consider `Cc1ccc2nc(NC(=O)Nc3cccc(Cl)c3)sc2c1`, for which the growth is 114% in experiment [1]; 87.7% in [2]; 103% in [3]; 82% in experiment [4]; 114% in [5]; 105% in experiment [6]. For the same compound, the growth in experiment [7] was 90.7%; in experiment [8], 144%; in [9], 89.6%; in experiment [10], 82.9%.

Consider `COc1cc(C2C(C(=O)OCc3ccccc3)=C(C)Nc3nc4ccccc4n32)cc(OC)c1OC` (stereo not given), for which the growth is 47.5% in [1]; 36.8% in [2]; 37.1% in experiment [3]; 1.37% (active) in experiment [4]; 34.6% in experiment [5]; -4.94% (active) in experiment [6]. Further, the growth in [7] was 6.89% (active); in [8], -22.7% (active); in experiment [9], 41.7%; in experiment [10], 33.2%.
